Source: PubChem
Most compounds without a hit are left out; they make up all but 5.4% or so of the library.
CSC inhib – cancer stem cell inhibition; AID 2717; 300,000 tested, 1.1% active; inhibition, % at 7.5 µM; cancer stem cell-like cells viability, luminescence; in the data active means inhibition above about 75%; inconclusive means no clear call, values can overlap the other calls; tested in HMLE shEcad cells
Calb FLC – affects C. albicans growth with fluconazole. C. albicans CaCi-2 (fluconazole-resistant clinical isolate) + fluconazole, Alamar Blue growth, 48 h. 300,000 tested, 0.57% active. growth inhibition, % (test concentration not listed);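 active means growth inhibition above about 58% in most replicates, limit read from the data, passing the limit was not always enough; inconclusive means exactly half the replicates above a set limit; inactive means most replicates below a set limit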;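 further: all wells also contain fluconazole at 8 µg/ml as a sub-toxic cotreatment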
PP5 primary – inhibitors of human protein phosphatase 5 (PP5) | 320,000 tested, 0.18% active | AID 1987 | P53041 | purified PP5c, OMFP substrate fluorescence | inhibition, % at 6.7 µM;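 active means inhibition above the campaign's mean inhibition across all tested compounds plus 3 SD, cut at about 9.5% in these data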
ALR H2O2 inh – inhibitors of human sulfhydryl oxidase ALR. P55789. purified ALR, DTT oxidation, H2O2 HRP-luminol luminescence. inhibition, % (no concentration beside the values). 290,000 tested, 3.8% active. AID 485317;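 active means mean replicate inhibition above about 79%, with every replicate also reaching it, limit read from the data; inconclusive means only one of the two criteria met; inactive means mean below limit and not every replicate reaching it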
Target sequence (P55789 whole entry, looked up): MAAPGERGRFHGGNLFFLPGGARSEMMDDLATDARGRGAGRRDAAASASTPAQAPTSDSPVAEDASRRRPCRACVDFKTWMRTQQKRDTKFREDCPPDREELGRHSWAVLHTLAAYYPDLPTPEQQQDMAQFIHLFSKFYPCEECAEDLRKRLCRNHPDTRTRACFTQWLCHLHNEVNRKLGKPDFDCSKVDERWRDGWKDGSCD
PP1 inh – blocks human PP1-alpha phosphatase, a PP5 counter-screen; P62136; purified PP1alpha, OMFP fluorescence; inhibition, % at 6.7 µM; 320,000 tested, 0.9% active;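 active means inhibition above the mean inhibition of all tested compounds plus 3 SD, computed separately for each screening campaign, cut at about 15% in these data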
Target sequence (P62136 whole entry, looked up): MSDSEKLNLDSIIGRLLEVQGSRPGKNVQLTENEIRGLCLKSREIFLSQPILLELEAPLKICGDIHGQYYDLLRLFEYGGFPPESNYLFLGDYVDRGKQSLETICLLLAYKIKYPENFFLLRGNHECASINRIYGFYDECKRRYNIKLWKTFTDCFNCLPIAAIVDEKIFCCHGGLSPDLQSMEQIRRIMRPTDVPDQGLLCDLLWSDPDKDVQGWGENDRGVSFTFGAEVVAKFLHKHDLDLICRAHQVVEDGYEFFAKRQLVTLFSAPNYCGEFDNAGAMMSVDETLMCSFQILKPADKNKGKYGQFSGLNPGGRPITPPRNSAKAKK
Numbers stand for hits.

How did Cc1ccc(NC2=C(Cl)C(=O)OC2OC(=O)c2ccco2)c(C)c1 (stereo not given) do in these assays?
CSC inhib: inactive; Calb FLC: inactive; PP5 primary: inactive; ALR H2O2 inh: 99; PP1 inh: inactive

Results for Nc1ccccc1SCC(=O)Nc1nc(-c2ccccc2)cs1 ?
CSC inhib: 126.6; Calb FLC: inactive; PP5 primary: inactive; PP1 inh: inactive

What do the screens show for `O=C(O)c1ccc(/C=N/N2CCN(Cc3cccc4ccccc34)CC2)cc1`?
CSC inhib: inactive; Calb FLC: inactive; PP5 primary: inactive; ALR H2O2 inh: inactive; PP1 inh: inactive

What do the screens show for `Nc1ccc(S(=O)(=O)c2ccc(N)c(N)c2)cc1`?
CSC inhib: inactive; Calb FLC: inactive; PP5 primary: inactive; ALR H2O2 inh: 88.5; PP1 inh: inactive

Results for Cc1n[nH]c(=S)n1/N=C/c1ccccc1 ?
Calb FLC: inactive; PP5 primary: inactive; ALR H2O2 inh: 97; PP1 inh: inactive

How did Cc1nc(Nc2nc(CSc3nc4ccccc4[nH]3)cc(=O)[nH]2)nc2ccccc12 do in these assays?
CSC inhib: 195; Calb FLC: inactive; PP5 primary: inactive; ALR H2O2 inh: inactive; PP1 inh: inactive

What do the screens show for `FC(F)(F)c1ccccc1/C=N/n1c(C2CCCCC2)n[nH]c1=S`?
Calb FLC: inactive; PP5 primary: inactive; PP1 inh: inactive

Results for Cc1cccc(C)c1NS(=O)(=O)c1ccc(NC(=O)c2ccc(Cl)c([N+](=O)[O-])c2)cc1 ?
CSC inhib: 103; Calb FLC: inactive; PP5 primary: inactive; ALR H2O2 inh: inactive; PP1 inh: inactive

Results for COc1cccc(-c2nc(CS(=O)(=O)CC(=O)NCCCN3CC(C)CC(C)C3)c(C)o2)c1 (stereo not given) ?
CSC inhib: inactive; Calb FLC: inactive; PP5 primary: inactive; ALR H2O2 inh: 90; PP1 inh: inactive

Results for CC(C)C(c1nnnn1C1CCCCC1)N1CCc2ccccc21 (stereo not given) ?
CSC inhib: inactive; Calb FLC: inactive; PP5 primary: inactive; ALR H2O2 inh: inactive; PP1 inh: inactive

How did Cc1ccc(Oc2ccc(-c3nc(N)nc(N)n3)cc2)cc1 do in these assays?
CSC inhib: inactive; PP5 primary: inactive; ALR H2O2 inh: inactive; PP1 inh: inactive

What do the screens show for `CC(=O)Nc1ccc(S(=O)(=O)N2CCC(C(=O)NCCc3c[nH]c4ccccc34)CC2)cc1`?
CSC inhib: inactive; Calb FLC: inactive; ALR H2O2 inh: inactive

Results for O=C(C1=C(O)C(=O)N(CCc2ccccc2)C1c1ccncc1)c1cc2ccccc2o1 (stereo not given) ?
CSC inhib: inactive; Calb FLC: inactive; PP5 primary: inactive; ALR H2O2 inh: inactive; PP1 inh: inactive

Results for CCCCCc1ccc(C(=O)CCCC)c(=S)[nH]1 ?
CSC inhib: inactive; Calb FLC: inactive; PP5 primary: inactive; ALR H2O2 inh: inactive; PP1 inh: inactive

What do the screens show for `CNCc1ccccc1Sc1ccc(O)c(O)c1`?
CSC inhib: 85.3; Calb FLC: 106.6; PP5 primary: inactive; ALR H2O2 inh: 98.7; PP1 inh: inactive

How did O=C1N(Nc2ccccc2)C(c2ccc(Br)cc2)C12CCCCC2 (stereo not given) do in these assays?
CSC inhib: inactive; Calb FLC: inactive; PP5 primary: inactive; ALR H2O2 inh: inactive; PP1 inh: inactive

Results for O=C(N/N=C/c1cccc(O)c1)N/N=C/c1cccc(O)c1 ?
CSC inhib: inactive; Calb FLC: inactive; PP5 primary: inactive; ALR H2O2 inh: 82; PP1 inh: inactive

Results for CCNC(=O)NC(=O)CSc1ccc2ccccc2c1 ?
CSC inhib: inactive; Calb FLC: inactive; PP5 primary: inactive; ALR H2O2 inh: 98.0; PP1 inh: inactive

Results for O=c1[nH]c(CSc2nnc3ccccn23)nc2ccccc12 ?
CSC inhib: inactive; Calb FLC: inactive; PP5 primary: inactive; PP1 inh: inactive

Results for O=C(NNC(=O)c1cc2ccccc2cc1O)c1cccs1 ?
CSC inhib: inactive; Calb FLC: 91; PP5 primary: inactive; ALR H2O2 inh: inactive; PP1 inh: inactive

What do the screens show for `CC(=O)Nc1ccc(SCc2csc(C)n2)cc1`?
CSC inhib: inactive; Calb FLC: inactive; PP5 primary: inactive; ALR H2O2 inh: 98.7; PP1 inh: inactive

What do the screens show for `O=C(/C=C/c1ccco1)N1CCN(C/C=C/c2ccccc2)CC1`?
CSC inhib: inactive; Calb FLC: inactive; PP5 primary: inactive; PP1 inh: inactive

How did CCC(CO)n1c(=S)[nH]c2cc(OC)c(OC)cc2c1=O (stereo not given) do in these assays?
Calb FLC: inactive; PP5 primary: inactive; ALR H2O2 inh: inactive; PP1 inh: inactive

Results for CN(C)CCCNc1c2ccccc2nc2ccccc12 ?
CSC inhib: 131; Calb FLC: inactive; PP5 primary: inactive; ALR H2O2 inh: inactive; PP1 inh: inactive

How did CCc1ccccc1NC(=O)CCC(=O)OCC(=O)c1ccc(-c2ccccc2)cc1 do in these assays?
CSC inhib: inactive; Calb FLC: inactive; PP5 primary: inactive; ALR H2O2 inh: inactive; PP1 inh: 17

Results for O=C(N/N=C\c1c(O)ccc2ccccc12)c1ccc(O)cc1 ?
CSC inhib: inactive; Calb FLC: inactive; PP5 primary: inactive; ALR H2O2 inh: inactive; PP1 inh: inactive

How did O=C(CC(=O)N/N=C\c1ccccc1)NCCc1ccccc1 do in these assays?
CSC inhib: inactive; Calb FLC: inactive; PP5 primary: inactive; ALR H2O2 inh: inactive; PP1 inh: inactive

Results for Cc1ccc(S(=O)(=O)NNC(=O)NC23CC4CC(CC(C4)C2)C3)cc1 ?
CSC inhib: inactive; Calb FLC: inactive; PP5 primary: inactive; ALR H2O2 inh: 93.7; PP1 inh: inactive

How did NC(=O)c1ccccc1-c1nc(-c2ccccc2)no1 do in these assays?
Calb FLC: inactive; PP5 primary: inactive; ALR H2O2 inh: inactive; PP1 inh: inactive

How did CCOC(=O)c1ccc(NC(=O)C2(c3ccccc3)CCCC2)cc1 do in these assays?
CSC inhib: inactive; Calb FLC: inactive; PP5 primary: inactive; ALR H2O2 inh: inactive; PP1 inh: inactive

Results for Cc1cccc(C(=O)N/N=C/c2ccc(OC3CSC3)cc2)c1 ?
CSC inhib: 76; Calb FLC: inactive; PP5 primary: inactive; ALR H2O2 inh: inactive; PP1 inh: inactive

Results for O=C(NCc1ccccc1)C1=C[C@@H](c2csc3ccccc23)C[C@@H](OCc2ccc(CO)cc2)O1 ?
CSC inhib: inactive; Calb FLC: inactive; PP5 primary: inactive; ALR H2O2 inh: inactive; PP1 inh: inactive

Results for Cc1cc(-n2c(C)cc(C(=O)CSc3[nH]c(=O)cc(C(F)(F)F)c3C#N)c2C)no1 ?
CSC inhib: inactive; PP5 primary: inactive; ALR H2O2 inh: inactive; PP1 inh: inactive

Results for Cc1onc(-c2c(Cl)cccc2Cl)c1COC(=O)c1ccc(Cl)cc1[N+](=O)[O-] ?
CSC inhib: inactive; Calb FLC: inactive; PP5 primary: inactive; ALR H2O2 inh: inactive; PP1 inh: inactive

How did COc1cccc(-c2nc(CS(=O)(=O)CC(=O)NCCCN3C(C)CCCC3C)c(C)o2)c1 (stereo not given) do in these assays?
CSC inhib: inactive; Calb FLC: inactive; PP5 primary: inactive; ALR H2O2 inh: inactive; PP1 inh: inactive

How did CN1CCN(c2nc(-c3ccccn3)nc3ccccc23)CC1 do in these assays?
CSC inhib: inactive; Calb FLC: inactive; PP5 primary: inactive; ALR H2O2 inh: inactive; PP1 inh: inactive

What do the screens show for `COc1cccc(-c2nc(CS(=O)(=O)CC(=O)NC3CCCc4ccccc43)c(C)o2)c1` (stereo not given)?
CSC inhib: inactive; Calb FLC: inactive; PP5 primary: inactive; ALR H2O2 inh: 89; PP1 inh: inactive
